Experimental findings from PubChem BioAssay (NCI) are described below.

The panel holds about 83,000 compounds, 20% with a hit somewhere; the sample as a whole holds those more often.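 Note: values are percent growth. 100 is the growth of untreated cells, values between 100 and 0 indicate rising inhibition; between -100 and 0 indicates cell death.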 Unmarked numbers belong to inactive results. Activity calls are given as the source filed them.

The test system of this assay is OVCAR-3 ovarian. Briefly: NCI-60 one-dose screen, 48 h (100 = growth as untreated, 0 = no growth, -100 = all killed). The conditions noted are these: 10 µM unless noted. The protocol:
Growth inhibition of the OVCAR-3 human tumor cell line is measured as a screen for anti-cancer activity. Cells are grown in 96 well plates and exposed to the test compound for 48 hours. Compounds are tested at a single concentration, which is 10^-5 M for most compounds. The reported endpoint is percent growth (GI% or GIPRCNT), where numbers from 0 - 100% represent growth inhibition, and numbers from -100% - 0 represent cell death. For example, a value of 40 represents 60% growth inhibition. A value of 0 means no net growth occurred over the course of the experiment. A value of -40 indicates 40% of cells at the beginning of the experiment died by the end of the experiment. A value of -100 means all cells are dead at the end of the experiment.
NCI-60 Human Tumor Cell Lines Screen was performed using the standard one-dose NCI protocol, which is described in more detail at https://dtp.cancer.gov/discovery_development/nci-60/default.htm.
Compounds with GIPRCNT values below 10 were considered active. Activity score was based on GIPRCNT using the following formula: […]
Score is 0 for GIPRCNT values of 100 or above, 50 for GIPRCNT values of 0, and 100 for GIPRCNT values of -100.
Consider `CCOC(=O)C(Cc1ccc(OC)cc1)C(=O)OCC`, for which the growth was 2.41% (active).
`CCc1ccc(CCC(=O)Nc2ncc(Cc3ccccc3)s2)o1`: the growth was -11.2% (active).
As for `CCOC(=O)CC1CSC(Nc2ccccc2)=N1` (stereo not given), the growth is 102%.
On to `CCN1C2CCC1/C(=C\c1ccc(F)cc1)C(=O)/C2=C/c1ccc(F)cc1`, for which the growth is 11%.
For the molecule `O=S(=O)(NCCNc1nccc(-c2c(-c3ccc(F)c(O)c3)nc3sccn23)n1)c1ccc(F)cc1`, the growth is 39.4%.
The result for `c1ccc2c(c1)CCCc1nnc3nc4ccccc4n3c1-2` reads 23.6%; that for `FC(F)(F)c1ccc(Cn2cc(CSc3nc4ccccc4s3)nn2)cc1`, 105%; that for `O=C(CCCCCCN1CC(=O)N2[C@H](c3ccc(Cl)cc3)c3[nH]c4ccccc4c3C[C@@H]2C1=O)NO`, 56.5%.
The value for `CN(Cc1cc(Br)cc(Br)c1O)Cc1cc(Br)cc(Br)c1O` was 4.97% (active); that for `CCOC(=O)c1cc(C(=O)c2cc(OC)c(OC)c(OC)c2)n2ccccc12` was -5.59% (active).
Take `CCc1ccc(CCC(=O)Nc2ncc(Cc3cc(Cl)ccc3Cl)s2)o1`: the growth is -2.36% (active).
Consider `O=C1/C(=C2\SC(=S)N(C3CC3)C2=O)SC(=S)N1C1CC1`, for which the growth was 107%.
As to `NC(=O)c1cccc([C@@H]2O[C@H](CO)[C@@H](O)[C@H]2O)c1`, the growth was 70.6%.
For the molecule `COc1cc(/C=C/C(=O)c2ccc(-n3cc(CN4CCN(c5cc6c(cc5F)c(=O)c(C(=O)O)cn6C5CC5)CC4)nn3)cc2)ccc1O`, the growth was 57.3%.
For the molecule `Oc1c(CN2CCCC2)cc(CSCc2ccccc2)c2cccnc12`, the growth is 5.77% (active).
In the case of `CC(=O)c1ccc(Nc2nccc(-c3ccc4ccccc4c3)n2)cc1`, the growth is 99.3%.
On to `CCN(CC)c1ccc(CNc2cc(C)nc3ccccc23)cc1`, for which the growth was 63.7%.
As to `Clc1ccccc1-c1cnn2cc(-c3ccccc3)cnc12`, the growth is 90%.
On to `N#CC1CCc2c(c(-c3ccc4nc(N)sc4c3)nc3ccc4[nH]ncc4c23)C1` (stereo not given), for which the growth was 69.7%.
The value for `C=CN(C(=O)N1CCN(c2cc3c(cc2F)c(=O)c(C(=O)O)cn3C2CC2)CC1)c1nc(-c2ccc(OC)cc2)cs1` was 13.7%.
In the case of `CN1CCN(CCCOc2cccc3nc(Nc4ccc(F)c(F)c4)ccc23)CC1`, the growth was 8.36% (active).
Regarding `CC(C)(C)n1cc(-c2ccnc(NCCCNS(=O)(=O)c3ccc(C(F)(F)F)cc3)c2)c(-c2cccc(F)c2)n1`, the growth is 95%.
With `COC(=O)c1nc(-c2ccccc2)oc1S(=O)(=O)NCC(c1ccc(Cl)cc1)N1CCOCC1` (stereo not given), the growth is 35.1%.
As for `Cc1ccc(S(=O)(=O)c2nc(-c3ccccc3)oc2Sc2nc3ccccc3s2)cc1`, the growth was 77.9%.
The result for `COc1ccc2cc(-c3ccnc4c(N=Nc5ccc(Cl)cc5)c(N)nn34)ccc2c1` reads 105%.
As for `Clc1c(Cl)[n+](Cc2ccc3ccccc3c2)cn1Cc1ccc2ccccc2c1`, the growth was -21.8% (active).
For the molecule `C#CC#CC#CC#CC#CC#CC#CC#CCC1OC[C@H](COC(=O)O[C@@H](C(=O)O[C@H]2C[C@@]3(O)[C@@H](OC(=O)c4ccccc4)[C@@H]4[C@]5(OC(C)=O)CO[C@@H]5C[C@H](O)[C@@]4(C)C(=O)[C@H](OC(C)=O)C(=C2C)C3(C)C)[C@@H](NC(=O)c2ccccc2)c2ccccc2)O1` (stereo not given in full), the growth is 9.45% (active).
Consider `C=C(C)[C@@H]1CCC[C@]2(C(=O)N3CCN(C)CC3)CC[C@]3(C)[C@@H](CC[C@@H]4[C@@]5(C)CC/C(=N\NC(=O)c6ccncc6)C(C)(C)[C@@H]5CC[C@]43C)[C@@H]12`, for which the growth is 95.5%.
In the case of `Fc1cccc(-c2ccc3c(c2)C2(CCNCC2)CN3)c1`, the growth was 102%.
The result for `Cc1cccc(-c2nc(Nc3ccc4ncsc4c3)c3ccccc3n2)n1` reads 10.1%; that for `O=S(=O)(Oc1ccc(Br)cc1)c1ccc(Cl)cc1`, 98.3%.
With `COc1ccc(/C=C(/c2ccccc2)[N+](=O)[O-])c(OC)c1`, the growth is -80.6% (active).
Turning to `CN(Cc1cnc2nc(N)nc(N)c2n1)c1ccc(C(=O)NC(CCC(=O)O)C(=O)O)cc1Br` (stereo not given), the growth was 53.8%.
Take `CCN(CC)CCN1C(=O)c2c(c(C)c3c(oc4ccc(OC)cc43)c2C)C1=O`: the growth is 115%.
The value for `CCN(CC)CCN1C(=O)c2cccc3c(/C=C/CN4C(=O)c5cccc6cccc(c56)C4=O)ccc(c23)C1=O` was 108%; that for `COC(=O)c1c2c(c(C)[n+]([O-])c1C)C(=O)C(NCc1ccc(OC)cc1)=CC2=O` was -18.6% (active).
Turning to `Cc1ccc(/C=C/C(=O)c2cccc(OCCCOc3cccc(C(=O)/C=C/c4ccc(C)cc4)c3)c2)cc1`, the growth was 82.4%.
With `CCCCNc1nnc2n(Cc3ccccc3)c(=O)c3c4c(sc3n12)CCCC4`, the growth was 49.2%.
`COc1ccc(-c2nc(/C=C3\C(=O)N(C)c4ccccc43)c3ccccn23)cc1`: the growth was 94.3%.
Regarding `NC1=Nc2cc(OCCCCN3Cc4ccccc4C3)c(OCC3CC3)cc2C12CCCC2`, the growth is 52.5%.
